{
  "source": "PubChem BioAssay AID2669",
  "about": "(National Center for Advancing Translational Sciences (NCATS), 2010)",
  "note": "Records with an inconclusive call do not appear. The source made the active and inactive calls. Calls follow the shape of the dose curve; as a rule, active = well fitted inhibition curve with a large enough effect; inconclusive = small, poorly fitted or top-dose-only effect, or effect the other way; inactive = flat fitted curve, though single readings scatter.",
  "data": [
    {"test": "qHTS Assay Multiplex Screening to Identify Dual Action Probes in a Cell Model of Huntington: Cytoprotection (Protease relase)", "conditions": "PC12 HttQ103 cells, Cytotox-Glo protease release, 40 h; series mostly up to 46.1 µM", "from_the_text": "NIH Chemical Genomics Center [NCGC]\nNIH Molecular Libraries Probe Production centers Network [MLPCN]\nAssay Submitter (PI): Wei Zheng\nHuntington's disease is a neurodegenerative disorder caused by a trinucleotide repeat expansion in Exon 1 of the Huntingtin gene. The CAG trinucleotide encodes glutamine and polyglutamine expansions cause cell death in selective areas of the brain. Huntington polyglutamine repeats have the tendency to form aggregates which are observable in later stages of the disease. The exact nature of the aggregates, whether toxic, protective, or insignificant, is unclear.\nA stable PC12 cell line containing a gene fusion of Exon 1 of the Huntingtin gene linked to GFP under the control of the inducible ecdysone promoter were used as the cell-based model of Huntington Disease for high throughput screening. Exon 1 of the Huntingtin gene contained an expansion of 103 polyglutamines (Q103) which, when expressed, caused cell death and distinct, bright GFP aggregates. The amount of cell death and the size and intensity of GFP aggregates increased over time and induction level. In the primary screen, cell death were quantified with a measurement of ATP content in the cells. A maximal 40-50% of cell death was observed when the Huntington gene was induced in this cell line.\nWe optimized this assay in a homogeneous 1536 well format. A quantitative high throughput screen (qHTS) was conducted on the PC12 cells which were induced to express the toxic fusion construct. Small molecules which prevented cell death were considered hits, and were further studied. The present assay is an alternate assay for cytoprotection using Promega's Cytotox-Glo reagent.\nPC12 cells stably containing a construct with an ecdysone inducible promoter expressing GFP fused to the exon 1 of HTTQ103 (Huntington protein which containing a 103 ployglutamine expansion) were used.\nNCGC Assay Protocol Summary:\nSequence, Parameter, Description\n1, Reagent, 5 uL 1500 cells/well 1536 TC treated White clear bottom plate\n2, Compound, 23 nL Tebufenozide inducer (100 nM final) to all columns\n3, Compound, 23 nL 40 uM to 0.5 nM Libraries\n5, Reagent, 2 ul Promega's Cytotox-Glo assay reagent\n6, Detector, 4 sec integration with a Viewlux Luminescent\nMedia consisted of phenol red free DMEM + 5% equine serum (Hyclone # SH30072.03 ), 5% supplemented Bovine Calf Serum (Hyclone # SH30074.03 ), 1x pen/strep, no G418", "values": [
      {"compound": "CCc1nc(SCC(=O)N2CCCC2)c2ccccc2n1", "Potency": "inactive"},
      {"compound": "COc1cc2nc(N3CCN(C(=O)C4CCCO4)CC3)nc(N)c2cc1OC", "note": "(stereo not given)", "Potency": "4.47 µM (active)"},
      {"compound": "O=C(O)c1cc(=O)c2ccc(Cl)cc2[nH]1", "Potency": "inactive"},
      {"compound": "CCOC(=O)c1sc2nc(N3CCOCC3)c3c(c2c1N)CCN(C)C3", "Potency": "inactive"},
      {"compound": "CN(C)CCCSc1ccccc1NC(=O)/C=C\\c1ccccc1", "Potency": "6.31 µM (active)"},
      {"compound": "Cc1csc(N/N=C/c2ccc(O)c([N+](=O)[O-])c2)n1", "Potency": "1.78 µM (active)"},
      {"compound": "Cn1nnnc1Sc1ncnc2scc(-c3ccccc3F)c12", "Potency": "12.6 µM (active)"},
      {"compound": "Cn1nnnc1Sc1ncnc2scc(-c3ccccc3Cl)c12", "Potency": "15.8 µM (active)"},
      {"compound": "CC(=O)c1cccc(-c2csc3ncnc(Sc4nnnn4C)c23)c1", "Potency": "7.08 µM (active)"},
      {"compound": "c1csc(-c2cn3c(n2)SCC3)c1", "Potency": "inactive"},
      {"compound": "NC(=O)c1sc2nc3c(c(-c4cccs4)c2c1N)CCCCC3", "Potency": "inactive"},
      {"compound": "Cn1nnnc1Sc1ncnc2scc(-c3ccc4c(c3)OCO4)c12", "Potency": "10 µM (active)"},
      {"compound": "Oc1ccc(/C=C/c2cc(O)cc(O)c2)cc1", "Potency": "2.24 µM (active)"},
      {"compound": "N#Cc1ccsc1NC(=O)CSc1ncnc2ccccc12", "Potency": "inactive"},
      {"compound": "Cn1nnnc1Sc1ncnc2scc(I)c12", "Potency": "11.2 µM (active)"},
      {"compound": "COC(=O)C(O)(CC(=O)Nc1ccc(OC(F)(F)F)cc1)C(F)(F)F", "note": "(stereo not given)", "Potency": "inactive"},
      {"compound": "CC(=O)OCC1=C(C(=O)O)N2C(=O)[C@@H](NC(=O)Cc3cccs3)[C@H]2SC1", "Potency": "inactive"},
      {"compound": "Cn1nnnc1Sc1ncnc2scc(-c3ccc(S(C)(=O)=O)cc3)c12", "Potency": "11.2 µM (active)"},
      {"compound": "Cn1nnnc1Sc1ncnc2scc(Br)c12", "Potency": "7.94 µM (active)"},
      {"compound": "COc1cc(NC(=O)COC(=O)[C@@H]2CCCN2S(=O)(=O)c2ccc(Cl)cc2)cc(OC)c1OC", "Potency": "inactive"},
      {"compound": "N#CCCn1c(Cl)nc2ccccc21", "Potency": "inactive"},
      {"compound": "COc1ccccc1-c1nnc(Sc2nc([N+](=O)[O-])nn2C)o1", "Potency": "12.6 µM (active)"},
      {"compound": "CCOC(=O)N1CCN(C(=O)CSCC(=O)Nc2nc(-c3ccc(-c4ccccc4)cc3)cs2)CC1", "Potency": "3.16 µM (active)"},
      {"compound": "O=C(CNc1ccc(Oc2ccccc2)cc1)N1CCOCC1", "Potency": "14.1 µM (active)"},
      {"compound": "COc1ccc(CNC(=O)CN(C(=O)CCC(=O)Nc2ccccn2)c2ccccc2OC)cc1", "Potency": "inactive"},
      {"compound": "CC(=O)Nc1ccc(S(=O)(=O)N2CCSC2c2ccccc2)cc1", "note": "(stereo not given)", "Potency": "inactive"},
      {"compound": "COc1cc(-c2nc(S(=O)(=O)c3ccc(C)cc3)c(N(C)C)o2)cc(OC)c1OC", "Potency": "inactive"},
      {"compound": "Cn1nnnc1Sc1ncnc2scc(-c3ccc(Br)cc3)c12", "Potency": "7.08 µM (active)"},
      {"compound": "N#CCSc1nc2ccc(N3CCCCC3)cc2c(=O)n1Cc1ccccc1", "Potency": "22.4 µM (active)"},
      {"compound": "Cc1ccc(-c2csc3ncnc(Sc4nnnn4C)c23)cc1", "Potency": "14.1 µM (active)"},
      {"compound": "Cn1nnnc1Sc1ncnc2scc(-c3cccc(Cl)c3)c12", "Potency": "11.2 µM (active)"},
      {"compound": "O=C(O)CCN1C(=O)/C(=C\\c2ccc(-c3nc4ccccc4s3)o2)SC1=S", "Potency": "5.62 µM (active)"},
      {"compound": "Cc1ccc(S(=O)(=O)CCc2nc3ccccc3n2CCC#N)cc1", "Potency": "25.1 µM (active)"},
      {"compound": "O=C(O)/C=C/C(O)c1ccc(Cl)cc1", "note": "(stereo not given)", "Potency": "inactive"},
      {"compound": "N#Cc1c(C(F)(F)F)cc(-c2ccc(Cl)cc2)[nH]c1=O", "Potency": "4.47 µM (active)"},
      {"compound": "COc1c(F)c(F)c(C(=O)Nc2ccc3oc(-c4ccncc4)nc3c2)c(F)c1F", "Potency": "inactive"},
      {"compound": "CCC(=O)OCCCCCCOc1ccc(C(=O)O)cc1", "Potency": "0.891 µM (active)"},
      {"compound": "COc1ccc(-c2[nH]ncc2-c2ccc3c(c2)OCCO3)c(O)c1", "Potency": "15.8 µM (active)"},
      {"compound": "Cn1nnnc1Sc1ncnc2scc(-c3ccc4ccccc4c3)c12", "Potency": "10 µM (active)"},
      {"compound": "O=[N+]([O-])c1ccc(O)c2ncccc12", "Potency": "22.4 µM (active)"}
    ]}
  ]
}
